Experimental data: PubChem BioAssay AID431 (Sanford-Burnham Center for Chemical Genomics, 2006)
The whole screen tested about 63,000 compounds, of which about 1,100 (1.7%) were called active. The list comes from a sample in which actives are over-represented; it also holds similar structures and randomly drawn compounds. Measured potencies and affinities stand elsewhere. Unmarked numbers belong to inactive results.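 Rule for the calls: active = compounds whose percent cytotoxicity in the single-dose primary screen, scaled between solvent and toxic-drug controls, exceeds 50; inactive = the rest.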

Assay: cytotoxicity in KRAS-transformed pancreatic duct cells, primary screen, cell-based, fluorescence, HTS (AID 431);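 note: 0% = DMSO solvent wells and 100% = doxorubicin-treated wells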
Conditions: HPDE-C7K KRASV12 cells, Alamar Blue viability, 48 h; at 10 µM; hits give high values

Row | Structure (SMILES) | cytotoxicity
1 | CCN(CC)c1nc(-c2cccc(OC)c2O)nc2ccccc12 | -8.4%
2 | CCOC(=O)c1c(N)sc(=S)c2c1CCC2 | 10.6%
3 | O=C(NC1CCCCC1)C1CCCN1C(=O)NCc1ccccc1 (configuration not stated) | 11.8%
4 | c1ccc(-c2cc(-c3nc(-c4cccnc4)no3)c3ccccc3n2)cc1 | -19.7%
5 | Cc1cccc(C)c1-n1nnnc1S(=O)(=O)Cc1ccccc1Cl | -1.5%
6 | O=C1CC(c2ccco2)CC(O)=C1C=NCCN1CCNCC1 (configuration not stated) | -12.7%
7 | COc1ccc2nc(C)[nH]c(=O)c2c1 | 0.4%
8 | CSc1ccc(S(=O)(=O)Nc2ccc3c(c2)OCCO3)cc1 | 9.5%
9 | O=C(Nc1ccc2nc[nH]c2c1)c1ccco1 | 16.9%
10 | COc1ccc(OC)c(C2CC(=O)c3c([nH]c(C(=O)OC(C)C)c3C)C2)c1 (configuration not stated) | 51.6% (active)
11 | CCOC(=O)c1cccc(NC(=O)CSc2nnc(COc3ccccc3)n2CC)c1 | -20.1%
12 | CC1=C(C(=O)Nc2ccccc2)C(c2ccco2)C(C#N)=C(SCC(=O)Nc2cccc(C)c2C)N1 (configuration not stated) | 79.6% (active)
13 | O=C(Nc1ccc2c(c1)OCCO2)C1CCN(C(=O)c2ccc(Br)cc2)CC1 | 4.7%
14 | Cc1ccc2c(c1)c1c3n2CCN(C(=O)CN2CCN(C)CC2)C3CCC1 (configuration not stated) | 42.5%
15 | Cc1cc(-c2ccco2)n2c(nc3ccccc32)c1C#N | 18.2%
16 | Cc1ccc(S(=O)(=O)n2nc(OC(=O)c3c(-c4ccccc4Cl)noc3C)cc2N)cc1 | 73% (active)
17 | CCOC(=O)C1=C(CSc2nc(C)cc(C)c2C#N)OC(N)=C(C#N)C1c1cccs1 (configuration not stated) | -2.2%
18 | CCN(CC)c1ccc(NC(=O)c2cc(OC)cc(OC)c2)c(C)c1 | 59.9% (active)
19 | O=P(O)(CCc1ccccc1)CN1CCCCC1 | 2.1%
20 | COc1ccc(-c2c(C)oc3c(CN4CCN(C)CC4)c(O)ccc3c2=O)cc1 | -6.1%
21 | O=C(Nc1nc2c(s1)CCCC2)c1cc2n(n1)C(C(F)(F)F)CC(C1CC1)N2 (configuration not stated) | 52.5% (active)
22 | Fc1cc2ncn(Cc3ccccc3)c2cc1F | -20.3%
23 | Cc1ccc(N2CC(C(=O)N3CCN(c4ccccc4)CC3)CC2=O)cc1 (configuration not stated) | 30.6%
24 | Cc1nc(Sc2nnnn2-c2ccccc2)c(C#N)c(C)c1C | -8%
25 | C=CCn1c(N)nc2ccccc21 | -9.7%
26 | CCCc1nc2sc3c(SCC(=O)NCc4ccco4)ncnc3c2c2c1CCC2 | 50.3% (active)
27 | CCCN(CCC)S(=O)(=O)c1ccc(C(=O)Nc2nnc(CSC)o2)cc1 | 2.7%
